Measurements: PubChem BioAssay AID708 (SRMLSC, 2007)
Hit rate of the full screen: of about 65,000 compounds, fewer than 10 were called active.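 How the source made its calls: active means at 10 µM dose, initial 340 nm absorbance at least 2 fold that of control wells; inactive means change under 2 fold.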 The list is a sample of the results.

Assay: A340 optical interference by library compounds – biochemical, MLSMR library, data from PS, PMK, MK assays, artefact control, profiling panel (AID 708);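 further: initial absorbance extrapolated from kinetic A340 decline of NADH oxidation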
Settings: compound absorbance at 340 nm, fold over control; at 10 µM; active compounds read high

Fold change, inactive:
CCCCCN(C(=O)NC(=O)Nc1ccccc1C)S(C)(=O)=O 1
CCNc1nc(N)nc(Oc2ccc(OCC)nn2)n1 1.07
CCOC(=O)CSc1nncc2ccc(OC)c(OC)c12 1.07
CCN(CC)S(=O)(=O)c1cc(C(=O)Nc2ccccn2)ccc1C 1.09
Cc1c2cnn(-c3ccccc3)c(=O)c2c(C)n1CCCC(=O)N1CCN(C)CC1 1.06
CNC(=O)c1cc2c(ccc3ccccc32)oc1=N 1.04
CSc1ncccc1C(=O)OCC(=O)N1CCOCC1 1.01
COc1ccc(-c2cn3ccsc3n2)cc1 1
CCCn1c(C(O)c2ccc(OCC)cc2)nc2ccccc21 (stereo unspecified) 1.02
O=C(NCc1ccco1)C1CCCN(S(=O)(=O)c2cccc3nonc23)C1 (stereo unspecified) 1.03
CCn1nc(NC(=O)c2ccco2)c2cc3ccc(C)cc3nc21 1.07
Cc1ccc(-n2nc(-c3ccco3)cc2C(=O)NCc2cccnc2)cc1 0.99
COc1ccc(C2CC(c3ccc(C)cc3)Nc3nc(N)nn32)cc1 (stereo unspecified) 1.02
Cc1ccc(C(=O)Nc2nnc(-c3ccncc3)s2)o1 1.33
CN(CCC#N)c1ncnc2scc(-c3ccccc3)c12 1.03
COc1ccc(C2CC(c3ccc(C)cc3)Nc3ncnn32)cc1 (stereo unspecified) 0.99
CSc1nsc(SC)c1NC(=O)OC1CCCCC1 1.03
Cc1ccc(NC2=NC(c3ccccc3)n3c(nc(C)cc3=O)N2)cc1 (stereo unspecified) 1.01
Cc1ccc(C2c3c(oc4ccc(C)cc4c3=O)C(=O)N2CCCN2CCOCC2)cc1 (stereo unspecified) 1.07
Cc1occc1C(=O)Nc1nnc(-c2ccncc2)s1 1.18
CCn1c(SCC(=O)NCc2ccco2)nnc1-c1ccc(N)cc1 1.03
COc1cccc(OCCOc2cccc(/C=N/n3cnnc3)c2)c1 1.05
C=CCn1c(CC(=O)Nc2cccc(OC)c2)nnc1SCC(=O)NC1CCCCC1 1.04
Cc1ccc(NC(=O)CS(=O)CC(=O)N(c2ccccc2)C(C)C(=O)NC2CCCC2)cc1 (stereo unspecified) 0.99
CCCOc1ccccc1-c1nc(SCCC(=O)O)n[nH]1 1
O=c1cccc(-c2ccc(Br)cc2)o1 1.07
CN1C(C)(C)CC(NC(=O)CCC(=O)NC2CC(C)(C)N(C)C(C)(C)C2)CC1(C)C 1.05
Cc1ccc(S(=O)(=O)NCc2csc(C)n2)c(C)c1 0.97
CCOC(=O)c1ccccc1NC(=O)CC1Nc2ccccc2NC1=O (stereo unspecified) 1.07
O=C(CCCOc1ccccc1)Nc1cccc(C(=O)O)c1 1.03
O=P(c1cccs1)(c1cccs1)c1cccs1 1.01
Cc1nnc(SCc2ccc(C(=O)c3ccc(Cl)cc3)o2)n1-c1ccccc1 1.14
c1csc(-c2cn3c(n2)SCC3)c1 1.03
COc1ccc(OCc2cccc(C(=O)N3CCCC3)c2)cc1 0.98
CCCC(=O)C1=C(N(C)c2ccccc2)CC(C)(C)C(C(=O)OC)C1=O (stereo unspecified) 1.04
c1ccc(-c2nnc(SCc3nc4ccccc4[nH]3)o2)cc1 1
CC(=O)c1cccc(NC(=O)N2CCCC2C(=O)NCCC(C)C)c1 (stereo unspecified) 1
Cc1ccccc1S(=O)(=O)Cc1ccc(C(=O)NCCN2CCCCC2C)o1 (stereo unspecified) 0.98
CCOc1ccc(C2C(C(=O)O)c3ccccc3C(=O)N2CCN2CCOCC2)cc1 (stereo unspecified) 1.01
Cc1ccccc1OCCC(=O)Nc1c(C)n(C)n(-c2ccccc2)c1=O 1.04
COc1ccccc1NC1=NC(c2ccc(Cl)cc2)N=C(N)N1 (stereo unspecified) 1.01
CC1CN(C(=O)CN2C(=O)NC(C)(c3ccccc3)C2=O)CC(C)O1 (stereo unspecified) 1.02
CCC(C)Sc1nc(C)nc2c1c(=O)n(C)c(=O)n2C (stereo unspecified) 1.03
CCNc1nc(NCC)nc(N(C)n2cnnc2)n1 1.02
CC(C)c1cc(C(=O)O)on1 0.99
O=C(CCCC(=O)N(CC(=O)NC1CCCC1)Cc1ccccc1Cl)Nc1ccccn1 1.01
O=C(CCN1C(=O)C2C3C=CC(C3)C2C1=O)Nc1ccccc1F (stereo unspecified) 0.99
COc1ccc(OC)c(C(c2nnnn2C(C)(C)C)N2CCc3ccccc3C2)c1 (stereo unspecified) 1.04
O=C(OCC(=O)N1CCN(C(=O)c2ccco2)CC1)c1ccccc1Cc1ccccc1 1
CC(C)CCNC(=O)CCNS(=O)(=O)c1ccc(Cl)cc1 0.97
Cc1cc(/C=N/n2cnnc2)c(C)n1-c1cccc(C(=O)O)c1 1.11
O=C(CNCCO)NC12CC3CC(CC(C3)C1)C2 1.03
CCN(c1ccccc1)S(=O)(=O)c1ccc(N)cc1 1.02
CC(=O)NS(=O)(=O)c1ccccc1 1
CCC(CC)c1nnc(NS(=O)(=O)Cc2ccccc2)s1 1.04
CCOc1cc(S(=O)(=O)NC2CC(C)(C)NC(C)(C)C2)ccc1F 1.05
O=C1CCCC(O)=C1C=NCCc1ccccc1 0.99
O=C(Nc1cc(=O)[nH]c2ncnn12)c1ccccc1Cl 0.98
Cn1c2c(c(=O)n(C)c1=O)C(c1ccc(O)cc1)Nc1ccccc1O2 (stereo unspecified) 1
Cc1occc1C(=O)N1CCCc2ccccc21 1.01
COc1ccc(C2SCCN2S(=O)(=O)c2ccccc2)cc1OC (stereo unspecified) 0.98
Cc1cc(C)cc(N(C(C)C(=O)Nc2c(C)n(C)n(-c3ccccc3)c2=O)S(C)(=O)=O)c1 (stereo unspecified) 1.05
Cn1nnnc1SCC(=O)N1CCN(Cc2ccccc2)CC1 1.01
CC(=O)Nc1cc(C(=O)O)ccc1S(=O)(=O)c1ccc(Cl)cc1 1.03
CCC1CCCCN1CCNS(=O)(=O)c1ccc2c(c1)CCN2C(C)=O (stereo unspecified) 1.03
O=C(CSc1nnc(-c2ccoc2)o1)N1CCOCC1 1.05
